Measured values as given in PubChem BioAssay (NCATS).
Inconclusive results are not listed. Entries that show only a call come without a potency. The source made the active and inactive calls. Calls come from the whole dose curve; as a rule, active = well fitted cell-killing curve with a large enough effect; inconclusive = small, poorly fitted or top-dose-only effect; inactive = flat fitted curve, though single readings scatter.
Potency is the fitted concentration of half-maximal effect.

Assay: Cell Viability - LYMP2-023 (AID 975); note: nearly all actives have a fitted effect of over 55% in size
Details: LYMP2-023 lymphoblastoid cell viability; series mostly up to 92.2 µM
From the text: NIH Chemical Genomics Center [NCGC]
NIH Molecular Libraries Screening Centers Network [MLSCN]
National Institutes of Environmental Health Sciences [NIEHS]
National Toxicology Program [NTP]
We have developed a 1536-well cell-based assay for quantitative high throughput screening (qHTS) against a number of cell lines to determine in vitro cytotoxicity of small molecules. This particular assay uses a human lymphoblastoid cell line (LYMP2-023) purchased from Coriell Institute for Medical Research.
NCGC Assay Protocol Summary:
The CellTiter-Glo luminescent cell viability assay (Promega) is a homogeneous method to measure the number of viable cells in culture. The end point readout of this assay is based on quantitation of intracellular ATP, an indicator of metabolic activity, using the luciferase reaction. Luciferase catalyzes the oxidation of beetle Luciferin to oxyluciferin and light in the presence of ATP. The luminescent signal is proportional to amount of ATP present.
Using the CellTiter-Glo luminescent cell viability assay, the amount of cellular ATP was measured in the lymphoblastoid cell line with complete culture medium following compound treatment for 24 hours. The assay was performed in opaque white Kalypsys 1536-well plates. In the screen, tetraoctylammonium bromide was used as positive control. Library compounds were measured for their ability to cause acute toxicity in the cell line, as reflected by a decrease in intracellular ATP levels, in a concentration-dependent manner. […] AC50 values were determined from concentration-response data modeled with the standard Hill equation.
qHTS protocol for CellTiter Glo lymphoblastoid cellular assay
[Step] [Parameter] [Value] [Description]
1. Reagent; 5 uL; 2500 lymphoblastoid cells/well
2. Time; 5 hr; 37 C incubation
4. Controls; 23 nL; Tetraoctylammonium bromide 6.4pM to 92 uM
5. Time; 24 hr; 37 C incubation
6. Reagent; 5 uL; CellTiter Glo reagent
7. Time; 30 min; Room Temperature
8. Detection; Luminescence; Viewlux plate reader
Keywords: cell viability, cytotoxicity, lymphoblastoid cell line, luminescence, NTPHTS, NTPHTS_NCGC, NIEHS, DSSTox, MLSMR, MLSCN, NIH Roadmap, qHTS, NCGC
With `N[C@@H](Cc1ccc(N(CCCl)CCCl)cc1)C(=O)O` the Potency was 39.8 µM (active).
For `c1ccc2c(c1)Nc1ccccc1S2`, the Potency was “inactive”.
In the case of `NCC(O)c1ccc(O)cc1` (stereo unspecified), the Potency is reported as “inactive”.
With `Oc1ccccc1-c1ccccc1` the Potency was “inactive”.
In the case of `CNCC(O)c1ccc(O)cc1` (stereo unspecified), the Potency is reported as “inactive”.
With `Oc1cccc2cccnc12` the Potency was 25.1 µM (active).
With `CCCC(C)(COC(N)=O)COC(=O)NC(C)C` (stereo unspecified) the Potency was “inactive”.
For `Oc1ccc(Cl)cc1Cc1ccccc1`, the Potency was “inactive”.
In the case of `CCOP(=S)(OCC)Oc1cc(C)nc(C(C)C)n1`, the Potency is reported as “inactive”.
For `CC(COc1ccccc1)N(CCCl)Cc1ccccc1` (stereo unspecified), the Potency was 50.1 µM (active).
In the case of `OCCOc1ccccc1`, the Potency is reported as “inactive”.
